{
  "source": "PubChem BioAssay (EPA / NIEHS)",
  "note": "Calls of active or inactive are those of the source. The calls were made as follows: active = hit-call score of the fitted dose curve at least 0.9, where 1 is the maximum; inactive = score below 0.9.",
  "data": [
    {"read-out": "matrix metalloproteinase-10 (MMP10), MMP10 (gene 4319)", "assay": "LTEA_HepaRG_MMP10: Life Technologies and Expression Analysis (LTEA) Assay for matrix metalloproteinase-10 (MMP10) using HepaRG (AID 2283517)", "settings": "mRNA level, 48 h; actives raise or lower the signal", "procedure,_shortened": "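Differentiated HepaRG cells in serum-free induction medium exposed 48 h in duplicate to 8-point half-log series up to 100 uM in 0.5% DMSO. mRNA quantified by qRT-PCR, normalised to ACTB, GAPDH, POLR2A; bidirectional fit versus DMSO.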", "values": [
      {"smiles": "COc1cc(Cl)c(OC)cc1Cl", "outcome": "inactive"},
      {"smiles": "N#CN=C1SCCN1Cc1ccc(Cl)nc1", "outcome": "inactive"},
      {"smiles": "COc1ccc(-c2ccccc2)cc1NNC(=O)OC(C)C", "outcome": "inactive"},
      {"smiles": "C=CCOC(=O)C(C)(C)OC(=O)c1cc(-n2c(=O)cc(C(F)(F)F)n(C)c2=O)ccc1Cl", "outcome": "inactive"},
      {"smiles": "COCc1cnc(C2=NC(C)(C(C)C)C(=O)N2)c(C(=O)O)c1", "note": "(stereo unspecified)", "outcome": "inactive"},
      {"smiles": "CCOc1nc(C(Cl)(Cl)Cl)ns1", "outcome": "inactive"},
      {"smiles": "Cc1nc(N(C)C)nc(OC(=O)N(C)C)c1C", "outcome": "inactive"},
      {"smiles": "O=C(O)c1c(Cl)ccc2cc(Cl)cnc12", "outcome": "inactive"},
      {"smiles": "COC(=O)NC(=S)Nc1ccccc1NC(=S)NC(=O)OC", "outcome": "inactive"},
      {"smiles": "CCC(C)n1c(=O)[nH]c(C)c(Br)c1=O", "note": "(stereo unspecified)", "outcome": "inactive"},
      {"smiles": "COP(=S)(OC)SCn1nnc2ccccc2c1=O", "outcome": "inactive"},
      {"smiles": "CCCCC(O)(Cn1cncn1)c1ccc(Cl)cc1Cl", "note": "(stereo unspecified)", "AC50": "67.4 µM (active)"},
      {"smiles": "Cc1cc(C)nc(Nc2ccccc2)n1", "outcome": "inactive"},
      {"smiles": "CCSC(=O)N1CCCCCC1", "outcome": "inactive"},
      {"smiles": "O=P(O)(O)CCCl", "outcome": "inactive"},
      {"smiles": "CC(C)Oc1cccc(NC(=O)c2ccccc2C(F)(F)F)c1", "outcome": "inactive"},
      {"smiles": "CC(C)(C)C(=O)C(Oc1ccc(Cl)cc1)n1cncn1", "note": "(stereo unspecified)", "outcome": "inactive"},
      {"smiles": "Nc1cnn(-c2ccccc2)c(=O)c1Cl", "outcome": "inactive"},
      {"smiles": "CCN(CC)c1nc(C)cc(OP(=S)(OC)OC)n1", "outcome": "inactive"},
      {"smiles": "CCCN(CC)CC1COC2(CCC(C(C)(C)C)CC2)O1", "note": "(stereo unspecified)", "outcome": "inactive"},
      {"smiles": "Nc1c(Cl)c(Cl)nc(C(=O)O)c1Cl", "outcome": "inactive"},
      {"smiles": "CC(C)C1(C)N=C(c2ncccc2C(=O)O)NC1=O", "note": "(stereo unspecified)", "outcome": "inactive"},
      {"smiles": "COC(=O)N(C(=O)N1CO[C@@]2(C(=O)OC)Cc3cc(Cl)ccc3C2=N1)c1ccc(OC(F)(F)F)cc1", "outcome": "inactive"},
      {"smiles": "CC(C)NC(=O)N1CC(=O)N(c2cc(Cl)cc(Cl)c2)C1=O", "outcome": "inactive"},
      {"smiles": "CCOP(=S)(OCC)Oc1nc(Cl)n(C(C)C)n1", "outcome": "inactive"},
      {"smiles": "CCCC(=NOCC)C1=C(O)CC(CC(C)SCC)CC1=O", "note": "(stereo unspecified)", "outcome": "inactive"},
      {"smiles": "COCC(=O)N(c1c(C)cccc1C)C(C)C(=O)OC", "note": "(stereo unspecified)", "outcome": "inactive"},
      {"smiles": "COP(=O)(OC)O/C(C)=C/C(=O)N(C)C", "outcome": "inactive"},
      {"smiles": "CC1(C)C(C(=O)OC(C#N)c2cccc(Oc3ccccc3)c2)C1(C)C", "note": "(stereo unspecified)", "outcome": "inactive"},
      {"smiles": "CS(=O)(=O)c1ccc(C(=O)C2C(=O)CCCC2=O)c([N+](=O)[O-])c1", "outcome": "inactive"},
      {"smiles": "CCCCC(C#N)(Cn1cncn1)c1ccc(Cl)cc1", "note": "(stereo unspecified)", "outcome": "inactive"},
      {"smiles": "CN=C=S", "outcome": "inactive"},
      {"smiles": "Clc1cccc(C(Cl)(Cl)Cl)n1", "outcome": "inactive"},
      {"smiles": "CCNP(=S)(OC)O/C(C)=C/C(=O)OC(C)C", "note": "(stereo unspecified)", "outcome": "inactive"},
      {"smiles": "Cc1cnc(C2=NC(C)(C(C)C)C(=O)N2)c(C(=O)O)c1", "note": "(stereo unspecified)", "outcome": "inactive"},
      {"smiles": "COc1cc(OC)nc(NC(=O)NS(=O)(=O)c2ncccc2OCC(F)(F)F)n1", "outcome": "inactive"}
    ]}
  ]
}
